aSyn UTR act = Activators via SNCA 5'UTR binding, MLPCN; alpha-synuclein 5'UTR reporter, activators screen; activity score, % (tested at 7.5 µM), hits read low; 300,000 compounds, 7.1% hits; in the data active = activity score below about -60%
Numbers without * were called inactive. A selection follows.

SMILES	aSyn UTR act
COc1ccc(OC)c(C(=O)Cn2nnc(-c3ccc(N4CCOCC4)cc3)n2)c1	-135*
CN(C)S(=O)(=O)Oc1cccc(C(=O)Nc2ccc(Cl)cc2)c1	-129*
COc1ccc(S(=O)(=O)/N=C2\C=C(Nc3ccc(O)cc3)C(=O)c3ccccc32)cc1	100
O=C(O)c1cccc(N/N=C/c2cn(-c3ccccc3)nc2-c2cccs2)c1	-68*
Oc1c(N=NC(=S)Nc2ccccc2F)c2ccccc2n1Cc1ccccc1Cl	87
COc1ccc(/C=C2\N=C(SC)N(c3ccccc3OC)C2=O)cc1	-66*
Cc1nc(-c2ccccc2)sc1C(=O)NN	-102*
Cc1nc(SCC(=O)Nc2nc3ccccc3s2)c(C#N)c(C)c1C	100
O=C(NC1CCCCC1)c1ccc(-c2ccccc2[N+](=O)[O-])o1	-83*
Cc1nc(-c2ccc3c(c2)OCCCO3)cs1	-100*
C/C(=N\NC(=O)c1sccc1-n1cccc1)c1cccs1	-80*
CN(C(=O)Nc1cnc2ccccc2c1)c1ccccc1	-89*
COc1ccc(Nc2ncccc2C(=O)O)cc1	-77*
O=C(O)c1ccc(N=NN2CCCCCC2)cc1	-168*
COC(=O)CNc1c(-c2ccccc2)nc2ccc(Br)cn12	-69*
O=C(NCCc1ccccc1)c1cccc([N+](=O)[O-])c1	-77*
CC(C)(C)C(=O)Nc1nnc(SCc2cccc(F)c2)s1	-174*
O=C(Nc1nc2cc3c(cc2s1)OCCO3)c1ccco1	66
O=C(Oc1ccc(-c2cnc3ccccc3n2)cc1)c1ccco1	-81*
O=C(CSc1ncn[nH]1)Nc1nc(-c2ccccc2)ns1	-63*
O=C(Nc1ccc(-c2nc3ccccc3o2)cc1)c1cccnc1	-133*
CCOc1ccc(C(=O)O/N=C(\N)c2ccccn2)cc1	62
O=C1N=C(N2CCCCC2)S/C1=C\c1ccccc1F	-143*
CC(=O)c1ccc(NC(=O)CCOc2cc(C)ccc2C)cc1	-91*
O=C(Nc1ccccc1Cl)c1ccccc1	-87*
SMILES	aSyn UTR act
CCCOc1ccc(NC(=O)C2CC(=O)N/C(=N/N=C(C)/C=C/c3ccc(N(C)C)cc3)S2)cc1 (stereo unspecified)	-79*
CCn1cc(Cl)c(C(=O)Nc2cccc(C(F)(F)F)c2)n1	-105*
COc1ccc(-c2nnc(SCC(=O)N3CCCC3)o2)c(OC)c1	-83*
Cc1cccc(C(=O)OCC(=O)c2ccc3c(c2)OCO3)c1O	-153*
CS/C(N)=N/N=C/c1ccc([N+](=O)[O-])cc1	-133*
O=c1c(-c2ccc(O)cc2)coc2cc(OC3OC(CO)C(O)C(O)C3O)ccc12 (stereo unspecified)	-82*
Cc1cc(C)nc(N/N=C/c2cccc(Cl)c2)n1	-93*
Cc1c(C(=O)Nc2cccc(F)c2)cnn1-c1ccccc1	-212*
COc1ccccc1C(=O)Nc1ccc2c(c1)nc(CCNC(C)=O)n2C	-73*
CCc1ccc2oc(-c3ccc(OC)cc3)cc(=Nc3c(C)n(C)n(-c4ccccc4)c3=O)c2c1	-77*
Oc1cccc(/C=N/Nc2cccc3cccnc23)c1	-142*
Cc1occc1-c1nnc(SCC(=O)Nc2ccccn2)o1	-115*
COCc1cc(C)nc(Nc2ccc(C)c(C)c2)c1C#N	-71*
CCc1ccc2nc(NC(=O)c3cc(C)on3)sc2c1	-66*
c1c2c(cc3sc(N4CCOCC4)nc13)OCCO2	94
COC(=O)C1(C)CCC(C(=O)Nc2ccccc2)C1(C)C (stereo unspecified)	62
O=C(Nc1nc2ccc(Cl)cc2s1)c1cccc(N2C(=O)CCC2=O)c1	-78*
Cc1ccc(NC(=O)C2COc3ccccc3O2)nc1 (stereo unspecified)	-106*
Cc1cc(C)n(-c2ccc(C(=O)Nc3ccc4c(c3)OCO4)cc2)n1	-173*
O=C(O)c1ccc(COc2ccc3ccccc3c2)o1	-157*
O=C1NC(c2ccc(Br)cc2)=N/C1=C/c1ccco1	-149*
O=C(/C=C/c1ccc(-c2ccccc2[N+](=O)[O-])o1)c1ccco1	-136*
c1ccc(CN2CCC(Nc3nc(-c4cccnc4)nc4ccccc34)CC2)cc1	-83*
CCc1ccc(NC(=O)c2noc3c2CCc2ccccc2-3)cc1	-95*
Cc1cccc(S(=O)(=O)N/N=c2\sc3ccccc3n2C)c1	-175*
SMILES	aSyn UTR act
Cc1cc2nc(C3CCN(Cc4nnnn4Cc4ccccc4)CC3)[nH]c2cc1C	74
O=C(/C=C/c1cccc(Oc2ccccc2)c1)N1CCOCC1	-95*
Cc1onc(-c2ccccc2Cl)c1C(=O)N1CCN(c2cccc(Cl)c2)CC1	67
N#Cc1cc(-c2ccccc2)nn1-c1ccccc1	-68*
O=C(O)c1ccc(N/N=C/c2cccc3cccnc23)cc1	-89*
Cc1n[nH]c(C)c1CCOc1ccc(C(C)C)cc1	-84*
CNc1nc(-c2ccc3c(c2)CCN3C(=O)c2cccc(F)c2)cs1	-427*
Cc1nn(-c2ccccc2)c(Cl)c1/C=N/Nc1nnc(C)c(=O)[nH]1	-62*
O=C(Nc1ccc(F)c(Cl)c1)c1ccc2c(c1)OCO2	-211*
Brc1ccc2nc(N3CCN(c4ccccc4)CC3)sc2c1	-143*
COc1ccc(C2C(C(=O)Nc3cccc(C)n3)CCC(=O)N2c2ccc(OC)cc2)cc1 (stereo unspecified)	73
S=C(NCCC1=CCCCC1)Nc1ccc(Cl)cc1	-110*
COc1ccccc1CNS(=O)(=O)c1ccc(-c2cc(C)no2)cc1	80
CCC1(C)Cc2ccccc2-c2nc(NCCO)n(-c3ccc(C)cc3)c(=O)c21 (stereo unspecified)	-63*
C/C(CC(=O)Nc1ccc(C)c(Cl)c1)=N\NC(=O)c1ccccn1	-71*
O=C(c1ccc2c(c1)OCCCO2)c1cccs1	-118*
Cc1ccc(-c2nc(N/N=C/c3ccccc3[N+](=O)[O-])c3ccccc3n2)cc1	-267*
c1ccc2c(c1)CCN(c1nc3cc4c(cc3s1)OCCO4)C2	75
O=c1[nH]c(/C(Cl)=C/c2cccc(F)c2)nc2cc(C(F)(F)F)ccc12	-162*
Cc1cccc(/C=C2\Oc3cc(OS(C)(=O)=O)ccc3C2=O)c1	-64*
NC(=O)c1cc2c3ccccc3ccn2c1-c1ccccc1	113
O=C(O)/C=C\C(=O)Nc1ccccc1C#Cc1ccccc1	-87*
NC(=O)c1ccccc1NC(=O)COc1ccc(Cl)cc1	-101*
CC(=O)Nc1cccc(OCCCNC(=O)c2ccc(C(C)(C)C)cc2)c1	-72*
COc1ccc(OC)c(NC(=O)c2ccccc2OC(C)=O)c1	-69*
SMILES	aSyn UTR act
O=C(CSc1cn(Cc2ccccc2)c2ccccc12)Nc1nccs1	-168*
O=C(C[n+]1ccc(C(=O)N/N=C/c2ccc(OCc3ccccc3)cc2)cc1)c1ccccc1	-138*
Cc1ccc(C(=O)Nc2cccc(-c3ccc(N4CCOCC4)nn3)c2)cc1[N+](=O)[O-]	-76*
Cc1ccc(C2CN=NC23CCc2ccccc2C3=O)cc1 (stereo unspecified)	-80*
O=C(Nc1ccc2nn(-c3ccc(F)cc3)nc2c1)c1cccnc1	-94*
CCN(CC)CCn1c(NC(=O)c2ccc(C)cc2)nc2ccccc21	-65*
Cc1ccc(Nc2nc(COC(=O)C3CC3)cs2)cc1	-105*
Cc1ccc(C(=O)c2cc3ccccc3o2)cc1[N+](=O)[O-]	-119*
CC(C)c1nc2sc3ccccc3c(=O)c2c(=O)n1Cc1ccccc1	54
O=C(O)c1ccc(N/N=C/c2cc3ccccc3nc2Cl)cc1	-143*

Compound activity as filed in PubChem.
